According to PubChem BioAssay (Tox21):
A number with no mark means an inactive call. Records with an inconclusive call do not appear. A call without a number means that no potency is given here. The source made the active and inactive calls. Unless noted, the call rests on the fitted dose curve; in most records, active means well fitted curve in the direction sought with a large enough effect in the repeat runs; inconclusive means weak or mixed curves; inactive means no such curve, though single readings can be large; an effect the other way counts as inactive or inconclusive.

Assays:
[1] = biological target: Thyrotropin receptor (Homo sapiens) (UniProt P16473); experiment: qHTS assay to identify small molecule agonists of the thyroid stimulating hormone receptor (TSHR) signaling pathway (AID 1224843; calls by dose curve; further: nearly all actives have a fitted effect of over 45% in size)
Outline: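 HEK293/TSHR, 800 cells/well; cpd 30 min RT; add cAMP-d2 + anti-cAMP-cryptate, 1 h RT; fluorescence read on plate reader. 15-pt titration, n=3.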

[2] = qHTS assay to identify small molecule agonists of the hypoxia (HIF-1) signaling pathway - cell viability counter screen (AID 1224844; calls by dose curve; further: nearly all actives have a fitted effect of over 50% in size; further: potency means the concentration at half of the fitted maximal effect)
Outline: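 Cytotoxicity was measured in parallel with the HRE-driven beta-lactamase readout: after 17 hrs of compound exposure at 37C, HRE-bla ME-180 cells received CellTiter-Glo and luminescence was recorded 30 min later.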

[3] = qHTS assay to identify small molecule agonists of the hypoxia (HIF-1) signaling pathway (AID 1224846; active means well fitted activation curve with a large enough effect in the signal ratio in the repeat runs, not every such curve was filed as active; the % refers to the signal ratio)
Outline: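 Compounds from the Tox21 10K library, dissolved in DMSO, are tested for induction of a hypoxia response element–controlled beta-lactamase reporter in ME-180 cells. Exposure lasts 17 hrs at 37C after a 5 hr settling period, followed by CCF4-AM FRET substrate.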

[4] = qHTS assay to identify small molecule agonists of the estrogen related receptor (ERR) signaling pathway from Tox21 library (AID 1224849; calls by dose curve; further: nearly all actives have a fitted effect of over 15% in size); details: ERR reporter cell line, ONE-Glo luciferase, 18 h; at 92.4 µM (top of the series) unless noted
Outline: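 Cells carrying the ERR reporter were plated and allowed to settle for 6 h, exposed to library compounds for 18 h at 37 C, then lysed with ONE-Glo and luminescence measured.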

[5] = qHTS RealTime-Glo MT Cell Viability Assay in HepG2 cells - 24 hour (AID 1224867); further: nearly all actives have a fitted effect of over 50% in size; further: potency means the concentration at half of the fitted maximal effect
Outline: (§1)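 Luminescence read-out: viable HepG2 cells reduce a prosubstrate to a NanoLuc substrate, giving a signal proportional to live cell number. Reads taken at 0, 8, 16, 24, 32 and 40 h of compound exposure at 37 C.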

[6] = A CellTox Green Cytotoxicity Assay to monitor cytotoxicity in HEK293 cells - 0 hour (AID 1224869); further: nearly all actives have a fitted effect of over 50% in size
Outline: (§2)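 Cells (HEK293, 600/well) and dye reagent are dispensed together. After 5 h at 37 C, 23 nL compound is pinned in. Plates stay at 37 C for 40 h with fluorescence read at 0h, 8h, 16h, 24h, 32h and 40h.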

[7] = qHTS RealTime-Glo MT Cell Viability Assay in HepG2 cells - 40 hour (AID 1224870); further: nearly all actives have a fitted effect of over 50% in size; further: potency means the concentration at half of the fitted maximal effect
Outline: (§3)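 HepG2 cells (600/well) mixed with RealTime-Glo MT reagent, settled 5 h at 37 C/5% CO2 before compound addition. Nonlytic NanoLuc luminescence from viable-cell prosubstrate reduction read repeatedly during 40 h treatment at 37 C.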

[8] = A CellTox Green Cytotoxicity Assay to monitor cytotoxicity in HEK293 cells - 24 hour (AID 1224875); further: nearly all actives have a fitted effect of over 45% in size
Outline: as §2

[9] = A CellTox Green Cytotoxicity Assay to monitor cytotoxicity in HepG2 cells - 16 hour (AID 1224876); further: nearly all actives have a fitted effect of over 45% in size
Outline: (§4)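 Cells and non-lytic dye reagent are dispensed together (600 HepG2 cells/well) and incubated 5 h before DMSO compound transfer. Kinetic fluorescence is then recorded in the same wells during 40 h at 37 C.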

[10] = qHTS RealTime-Glo MT Cell Viability Assay in HepG2 cells - 32 hour (AID 1224877); further: nearly all actives have a fitted effect of over 55% in size; further: potency means the concentration at half of the fitted maximal effect
Outline: as §1

[11] = A CellTox Green Cytotoxicity Assay to monitor cytotoxicity in HepG2 cells - 24 hour (AID 1224878); further: nearly all actives have a fitted effect of over 45% in size
Outline: as §4

[12] = qHTS assay to identify small molecule antagonists of the estrogen related receptor (ERR) signaling pathway from Tox21 library (AID 1224848); further: nearly all actives have a fitted effect of over 50% in size; further: potency means the concentration at half of the fitted maximal effect
Outline: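 Compounds dissolved in DMSO are pin-transferred onto ERR reporter cells (2,000 per well) that have settled for 6 h at 37 C. Plates then incubate 18 h at 37 C before ONE-Glo luciferase reagent and a luminescence read 30 min later.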

[13] = qHTS RealTime-Glo MT Cell Viability Assay in HEK293 cells - 32 hour (AID 1224868); further: nearly all actives have a fitted effect of over 50% in size; further: potency means the concentration at half of the fitted maximal effect; on activity change, negative = cytotoxic: top concentration of the series differs between compounds
Outline: (§5)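 Nonlytic real-time viability readout: viable cells convert prosubstrate to NanoLuc substrate, giving luminescence proportional to live cell number. HEK293, 600 cells/well, compound added after 5 h, continuous culture at 37 C.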

[14] = qHTS RealTime-Glo MT Cell Viability Assay in HepG2 cells - 8 hour (AID 1224873); further: nearly all actives have a fitted effect of over 55% in size
Outline: as §3

[15] = A CellTox Green Cytotoxicity Assay to monitor cytotoxicity in HepG2 cells - 40 hour (AID 1224879); further: nearly all actives have a fitted effect of over 40% in size; further: potency means the concentration at half of the fitted maximal effect
Outline: as §4

[16] = qHTS assay to identify small molecule agonists of H2AX - cell viability counter screen (AID 1224847; calls by dose curve;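 further: wild-type CHO-K1 cells; top concentration of the series differs between compounds; nearly all actives have a fitted effect of over 30% in size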)
Outline: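 For this counter screen, overnight-attached CHO-K1 cells received test compounds (15 concentrations, 0.76% DMSO final); 3 hr later at 37C, CellTiter-Glo reagent was added and luminescence recorded after 30 min at room temperature.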

[17] = A CellTox Green Cytotoxicity Assay to monitor cytotoxicity in HEK293 cells - 40 hour (AID 1224871); further: nearly all actives have a fitted effect of over 45% in size
Outline: as §2

[18] = qHTS RealTime-Glo MT Cell Viability Assay in HEK293 cells - 16 hour (AID 1224872)
Outline: as §5

[19] = qHTS RealTime-Glo MT Cell Viability Assay in HEK293 cells - 40 hour (AID 1224874); details: RealTime-Glo luminescence; max response: hits give low values; further: nearly all actives have a fitted effect of over 50% in size; further: potency means the concentration at half of the fitted maximal effect
Outline: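 Real-time viability in HEK293: signal arises when living cells convert a prosubstrate for NanoLuc in the medium, so luminescence tracks viable cell number. Compound (23 nL, DMSO) added 5 h post-seeding; kinetic reads at 0–40 h, 37 C.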

Thyrotropin receptor (Homo sapiens), sequence (P16473 whole entry, looked up): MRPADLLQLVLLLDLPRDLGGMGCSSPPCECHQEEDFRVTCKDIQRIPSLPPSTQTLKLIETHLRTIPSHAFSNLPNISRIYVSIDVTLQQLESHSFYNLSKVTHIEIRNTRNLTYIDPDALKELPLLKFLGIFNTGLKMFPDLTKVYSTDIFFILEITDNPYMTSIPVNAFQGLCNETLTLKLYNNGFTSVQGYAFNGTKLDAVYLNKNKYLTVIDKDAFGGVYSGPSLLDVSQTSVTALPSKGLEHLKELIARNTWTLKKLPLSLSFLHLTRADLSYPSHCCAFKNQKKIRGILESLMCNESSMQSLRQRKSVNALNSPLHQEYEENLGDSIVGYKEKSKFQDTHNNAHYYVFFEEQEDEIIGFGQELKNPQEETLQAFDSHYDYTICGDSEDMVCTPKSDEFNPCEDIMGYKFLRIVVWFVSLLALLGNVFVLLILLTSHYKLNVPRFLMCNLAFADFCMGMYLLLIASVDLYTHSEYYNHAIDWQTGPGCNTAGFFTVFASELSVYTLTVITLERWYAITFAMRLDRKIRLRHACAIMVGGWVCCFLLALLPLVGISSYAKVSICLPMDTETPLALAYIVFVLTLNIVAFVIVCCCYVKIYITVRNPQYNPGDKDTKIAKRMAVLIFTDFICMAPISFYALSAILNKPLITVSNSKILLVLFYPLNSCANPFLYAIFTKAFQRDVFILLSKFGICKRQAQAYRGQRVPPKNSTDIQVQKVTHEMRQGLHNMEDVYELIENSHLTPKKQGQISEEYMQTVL

Q: Which results are given for `O=c1[nH]c2ccc(S(=O)CCN3CCC(Cc4ccc(F)cc4)CC3)cc2o1` (stereo not drawn)?
A: Potency [1]: inactive; Potency [2]: inactive; outcome [3]: inactive; activity change, positive = activation [4]: -29.7%; Potency [5]: inactive; Potency [6]: inactive; Potency [7]: inactive; Potency [8]: inactive; Potency [9]: inactive; Potency [10]: inactive; Potency [11]: inactive

Q: For `O=C(N[C@@H](c1ccccc1)[C@@H]1CCCCN1)c1cccc(C(F)(F)F)c1Cl`, which Potency [1] is on record?
A: inactive

Q: And the Potency [2]?
A: inactive

Q: What about the Potency [12] of the same compound?
A: 30.6 µM (active)

Q: What about the activity change, positive = activation [4] of the same compound?
A: -38.1%

Q: And the Potency [5]?
A: 43.6 µM (active)

Q: And the Potency [13]?
A: 24.5 µM (active)

Q: And the Potency [6]?
A: inactive

Q: What about the Potency [7] of the same compound?
A: 43.6 µM (active)

Q: And the Potency [14]?
A: inactive

Q: And the Potency [10]?
A: 43.6 µM (active)

Q: What about the Potency [15] of the same compound?
A: 34.7 µM (active)

Q: For `Nc1ccc(S(=O)(=O)O)c(N)c1`, which Potency [1] is on record?
A: inactive

Q: What about the Potency [2] of the same compound?
A: inactive

Q: And the outcome [3]?
A: inactive

Q: And the Potency [16]?
A: inactive

Q: And the Potency [12]?
A: inactive

Q: And the activity change, positive = activation [4]?
A: 1.48%

Q: And the Potency [5]?
A: inactive

Q: And the Potency [13]?
A: inactive

Q: And the Potency [6]?
A: inactive

Q: And the Potency [7]?
A: inactive

Q: What about the Potency [17] of the same compound?
A: inactive

Q: What about the Potency [18] of the same compound?
A: inactive

Q: What about the Potency [14] of the same compound?
A: inactive

Q: What about the max response [19] of the same compound?
A: -8.29%

Q: What about the Potency [9] of the same compound?
A: inactive

Q: And the Potency [10]?
A: inactive

Q: What about the Potency [11] of the same compound?
A: inactive

Q: What about the Potency [15] of the same compound?
A: inactive

Q: Which Potency [1] does the source give for `CC(COc1ccc(C(C)(C)C)cc1)OS(=O)OCCCl` (stereo not drawn) here?
A: inactive

Q: And the Potency [2]?
A: 1.75 µM (active)

Q: And the outcome [3]?
A: inactive

Q: And the Potency [16]?
A: inactive

Q: What about the Potency [12] of the same compound?
A: 0.614 µM (active)

Q: And the activity change, positive = activation [4]?
A: -72.8%

Q: What about the Potency [5] of the same compound?
A: inactive

Q: What about the Potency [6] of the same compound?
A: inactive

Q: And the Potency [7]?
A: inactive

Q: What about the Potency [17] of the same compound?
A: inactive

Q: What about the Potency [14] of the same compound?
A: inactive

Q: And the Potency [19]?
A: 0.391 µM (active)

Q: And the Potency [8]?
A: inactive

Q: What about the Potency [9] of the same compound?
A: inactive

Q: What about the Potency [10] of the same compound?
A: inactive

Q: And the Potency [11]?
A: inactive

Q: And the Potency [15]?
A: inactive

Q: Which activation [1] does the source give for `CCCCCCCCCCCCCCCCBr` here?
A: -0.411% [at 19 µM]

Q: What about the activity change, negative = cytotoxicity [2] of the same compound?
A: -1.79% [at 15.8 µM]

Q: What about the activation [3] of the same compound?
A: 0.309% [at 15.8 µM]

Q: What about the activity change, negative = cytotoxicity [16] of the same compound?
A: 2.27% [at 31.6 µM]

Q: What about the activity, negative = inhibition [12] of the same compound?
A: 8.88% [at 19 µM]

Q: What about the activity change, positive = activation [4] of the same compound?
A: 4.62% [at 19 µM]

Q: And the activity change, negative = cytotoxicity [5]?
A: 2.08% [at 15.8 µM]

Q: What about the cytotoxicity [6] of the same compound?
A: -1.2% [at 15.8 µM]

Q: What about the activity change, negative = cytotoxic [7] of the same compound?
A: 2.22% [at 15.8 µM]

Q: What about the activity change, negative = cytotoxicity [18] of the same compound?
A: 6.53% [at 15.8 µM]

Q: What about the viability change, negative = cytotoxic [14] of the same compound?
A: 2.68% [at 15.8 µM]

Q: What about the max response [19] of the same compound?
A: 4.08%

Q: And the activity change [8]?
A: 2.71% [at 15.8 µM, hits give high values]

Q: What about the cytotoxicity increase [9] of the same compound?
A: -3.1% [at 15.8 µM]

Q: And the activity change, negative = cytotoxic [10]?
A: 2.91% [at 15.8 µM]

Q: What about the cytotoxicity [11] of the same compound?
A: -6.35% [at 15.8 µM]

Q: What about the cytotoxicity increase [15] of the same compound?
A: -7.84% [at 15.8 µM]

Q: What does the source list for `CCCCCCOC(=O)C(C)C`?
A: Potency [1]: inactive; Potency [2]: inactive; outcome [3]: inactive; Potency [12]: inactive; activity change, positive = activation [4]: 7.77%; Potency [5]: inactive; Potency [13]: inactive; Potency [6]: inactive; Potency [7]: inactive; Potency [17]: inactive; Potency [18]: inactive; Potency [14]: inactive; max response [19]: 6.06%; Potency [8]: inactive; Potency [9]: inactive; Potency [10]: inactive; Potency [11]: inactive; Potency [15]: inactive

Q: Which Potency [1] does the source give for `CC(=O)Nc1ccc(N)cc1` here?
A: inactive

Q: What about the Potency [2] of the same compound?
A: inactive

Q: And the outcome [3]?
A: inactive

Q: What about the Potency [16] of the same compound?
A: inactive

Q: What about the Potency [5] of the same compound?
A: inactive

Q: And the Potency [13]?
A: inactive

Q: And the Potency [6]?
A: inactive

Q: What about the Potency [7] of the same compound?
A: inactive

Q: And the Potency [17]?
A: inactive

Q: And the Potency [18]?
A: inactive

Q: What about the max response [19] of the same compound?
A: 4.7%

Q: And the Potency [8]?
A: inactive

Q: And the Potency [9]?
A: inactive

Q: What about the Potency [10] of the same compound?
A: inactive

Q: What about the Potency [11] of the same compound?
A: inactive

Q: And the Potency [15]?
A: inactive
